4 molecules from PubChem BioAssay (EPA / NIEHS) can be followed below.

The source made the active and inactive calls. How the source made its calls: active means hit-call score of the fitted dose curve at least 0.9, where 1 is the maximum; inactive means score below 0.9.

What all share (conditions): mRNA level, 48 h; actives raise or lower the signal
Read-out in assay [1]: Cyclin Dependent Kinase Inhibitor 1A (CDKN1A), CDKN1A (gene 1026)
Briefly: LTEA_HepaRG_CDKN1A: Life Technologies and Expression Analysis (LTEA) Assay for Cyclin Dependent Kinase Inhibitor 1A (CDKN1A) using HepaRG (AID 2283450). A digest of the protocol:
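HepaRG, 48 h dosing, 8-pt half-log series from 100 uM top, 0.5% DMSO vehicle, duplicates. Readout: TaqMan qRT-PCR of CDKN1A transcript, housekeeping-normalized (ACTB, GAPDH, POLR2A). Up/down curve fit relative to DMSO.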

Read-out in assay [2]: Cyclin D1 (CCND1), CCND1 (gene 595)
The assay can be described thus: LTEA_HepaRG_CCND1: Life Technologies and Expression Analysis (LTEA) Assay for Cyclin D1 (CCND1) using HepaRG (AID 2283451). A digest of the protocol:
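qRT-PCR (Fluidigm 96.96 array) read-out of transcript level, housekeeping-normalized (ACTB/GAPDH/POLR2A). HepaRG cells, 48 h chemical exposure, 8-point half-log series from 100 uM, 0.5% DMSO vehicle; gain or loss relative to DMSO baseline.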

Read-out in assay [3]: catalase (CAT), CAT (gene 847)
The assay can be described thus: LTEA_HepaRG_CAT: Life Technologies and Expression Analysis (LTEA) Assay for catalase (CAT) using HepaRG (AID 2283452). The essentials: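 Expression of CAT was quantified by TaqMan qRT-PCR with ACTB/GAPDH/POLR2A normalization after 48 h chemical exposure of HepaRG. Eight-point half-log series, top 100 uM, in 0.5% DMSO; gain or loss fitted against vehicle.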

Read-out in assay [4]: flavin-containing dimethylaniline monooxygenases 3 (FMO3), FMO3 (gene 2328)
Briefly: LTEA_HepaRG_FMO3: Life Technologies and Expression Analysis (LTEA) Assay for flavin-containing dimethylaniline monooxygenases 3 (FMO3) using HepaRG (AID 2283453).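 On AC50: differentiated human HepaRG liver cells in serum-free induction medium.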 A digest of the protocol: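 Eight-point concentration-response in serum-free HepaRG cultures (top 100 uM, 0.5% DMSO, 48 h). Read-out: FMO3 mRNA level normalized to three endogenous control genes, fitted bidirectionally versus vehicle.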

Read-out in assay [5]: Cytochrome P450 (CYP1A1), CYP1A1 (gene 1543)
The assay can be described thus: LTEA_HepaRG_CYP1A1: Life Technologies and Expression Analysis (LTEA) Assay for Cytochrome P450 (CYP1A1) using HepaRG (AID 2283454). A digest of the protocol: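 qRT-PCR read-out: CYP1A1 transcript normalized to three housekeeping genes, fitted bidirectionally against 0.5% DMSO vehicle baseline. Human HepaRG cells, 48 h chemical exposure, 8-point half-log series topping at 100 uM.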

Read-out in assay [6]: CFLAR gene, CFLAR (gene 8837)
Briefly: LTEA_HepaRG_CFLAR: Life Technologies and Expression Analysis (LTEA) Assay for CFLAR gene using HepaRG (AID 2283455). The essentials:
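Transcript level by qRT-PCR (normalized to ACTB, GAPDH and POLR2A) after 48 h chemical exposure of HepaRG cells, top concentration 100 uM with half-log steps, 0.5% DMSO vehicle, duplicates; fitted bidirectionally against DMSO baseline.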

Read-out in assay [7]: Forkhead box O1 (FOXO1), FOXO1 (gene 2308)
The assay can be described thus: LTEA_HepaRG_FOXO1: Life Technologies and Expression Analysis (LTEA) Assay for Forkhead box O1 (FOXO1) using HepaRG (AID 2283456). A digest of the protocol: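 FOXO1 transcript quantified by qRT-PCR after 48 h chemical exposure (top 100 uM, half-log steps, 0.5% DMSO) of HepaRG cells, housekeeping-normalized (ACTB/GAPDH/POLR2A). Changes fitted in both directions relative to vehicle.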

Read-out in assay [8]: growth arrest and DNA damage 45 (GADD45A), GADD45A (gene 1647)
Briefly: LTEA_HepaRG_GADD45A: Life Technologies and Expression Analysis (LTEA) Assay for growth arrest and DNA damage 45 (GADD45A) using HepaRG (AID 2283458). The essentials: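 HepaRG, 48 h exposure, 8 conc. (top 100 uM, half-log steps), 0.5% DMSO vehicle, duplicates. Read-out: qRT-PCR mRNA level, housekeeping-normalized (ACTB/GAPDH/POLR2A). Curves fit bidirectionally vs DMSO baseline.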

Read-out in assay [9]: ABC Transporter (ABCB1), ABCB1 (gene 5243)
The assay can be described thus: LTEA_HepaRG_ABCB1: Life Technologies and Expression Analysis (LTEA) Assay for ABC Transporter (ABCB1) using HepaRG (AID 2283460). A digest of the protocol: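 ABCB1 transcript level measured by TaqMan qRT-PCR against three housekeeping genes after 48 h chemical exposure of differentiated HepaRG cells. Top concentration 100 uM, half-log steps, eight points, 0.5% DMSO vehicle; bidirectional fit relative to DMSO.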

Read-out in assay [10]: ABC Transporter (ABCB11), ABCB11 (gene 8647)
Briefly: LTEA_HepaRG_ABCB11: Life Technologies and Expression Analysis (LTEA) Assay for ABC Transporter (ABCB11) using HepaRG (AID 2283463). A digest of the protocol:
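ABCB11 transcript levels quantified by TaqMan qRT-PCR against three housekeeping genes after 48 h chemical exposure of HepaRG cultures. Concentrations up to 100 uM in half-log steps, 0.5% DMSO vehicle; both induction and suppression scored.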

Read-out in assay [11]: ABC Transporter (ABCC2), ABCC2 (gene 1244)
The assay can be described thus: LTEA_HepaRG_ABCC2: Life Technologies and Expression Analysis (LTEA) Assay for ABC Transporter (ABCC2) using HepaRG (AID 2283464). The essentials:
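qRT-PCR (TaqMan, Fluidigm array) read-out of ABCC2 mRNA, normalized to three housekeeping genes. Differentiated HepaRG cells were treated 48 h in serum-free induction medium with 8-point half-log series from 100 uM in 0.5% DMSO; curves fitted bidirectionally relative to DMSO.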

Read-out in assay [12]: Broad substrate specificity ATP-binding cassette transporter ABCG2 (Homo sapiens) (UniProt Q9UNQ0)
Briefly: LTEA_HepaRG_ABCG2: Life Technologies and Expression Analysis (LTEA) Assay for ABC Transporter (ABCG2) using HepaRG (AID 2283465). The essentials: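 ABCG2 transcript was quantified by TaqMan qRT-PCR against three housekeeping genes in HepaRG cells. Cells were treated in duplicate for 48 h across an 8-point half-log series up to 100 uM, with 0.5% DMSO vehicle. Gain or loss versus DMSO was fit.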

Read-out in assay [13]: ATP-citrate lyase (ACLY), ACLY (gene 47)
Briefly: LTEA_HepaRG_ACLY: Life Technologies and Expression Analysis (LTEA) Assay for ATP-citrate lyase (ACLY) using HepaRG (AID 2283466). A digest of the protocol:
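ACLY mRNA quantified by qRT-PCR on Fluidigm arrays against three housekeeping genes, after 48 h chemical treatment of HepaRG cells (top concentration 100 uM, half-log steps, 0.5% DMSO vehicle). Up- or down-regulation fitted relative to DMSO.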

Read-out in assay [14]: Peroxisomal acyl-coenzyme A oxidase 1 (ACOX1) gene, ACOX1 (gene 51)
Briefly: LTEA_HepaRG_ACOX1: Life Technologies and Expression Analysis (LTEA) Assay for Peroxisomal acyl-coenzyme A oxidase 1 (ACOX1) gene using HepaRG (AID 2283467). A digest of the protocol: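 ACOX1 transcript levels were quantified by TaqMan qRT-PCR against three housekeeping genes after 48 h chemical exposure of differentiated human HepaRG cells. Exposure used eight half-log steps topping at 100 uM, 0.5% DMSO vehicle, in duplicate. Bidirectional curve fits were made relative to DMSO.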

Read-out in assay [15]: Alkaline Phosphatase, Placental (ALPP) gene, ALPP (gene 250)
The assay can be described thus: LTEA_HepaRG_ALPP: Life Technologies and Expression Analysis (LTEA) Assay for Alkaline Phosphatase, Placental (ALPP) gene using HepaRG (AID 2283468).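 On AC50: differentiated human HepaRG liver cells in serum-free induction medium.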 A digest of the protocol:
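qRT-PCR readout of ALPP mRNA (Fluidigm TaqMan), normalized to ACTB/GAPDH/POLR2A, after 48 h chemical exposure of HepaRG cells; 8-point half-log series, top 100 uM, 0.5% DMSO vehicle. Bidirectional curve fit versus DMSO baseline.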

Read-out in assay [16]: Bcl-2 (BAD) gene, BAD (gene 572)
The assay can be described thus: LTEA_HepaRG_BAD: Life Technologies and Expression Analysis (LTEA) Assay for Bcl-2 (BAD) gene using HepaRG (AID 2283469). A digest of the protocol: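 Read-out: qRT-PCR of BAD mRNA, normalized to three housekeeping genes. Human HepaRG cultures got 48 h chemical exposure in 0.5% DMSO, duplicate eight-point half-log series topping at 100 uM. Gain or loss of signal fitted versus DMSO vehicle.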

Read-out in assay [17]: growth arrest and DNA damage 45 (GADD45B), GADD45B (gene 4616)
Briefly: LTEA_HepaRG_GADD45B: Life Technologies and Expression Analysis (LTEA) Assay for growth arrest and DNA damage 45 (GADD45B) using HepaRG (AID 2283461). A digest of the protocol: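 qRT-PCR read-out (Fluidigm TaqMan, housekeeping-normalized) of mRNA change in human HepaRG cells after 48 h chemical exposure; 8-point curve, top 100 uM, half-log steps, 0.5% DMSO vehicle; gain or loss fitted relative to DMSO baseline.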

Read-out in assay [18]: ABC Transporter (ABCC3), ABCC3 (gene 8714)
Briefly: LTEA_HepaRG_ABCC3: Life Technologies and Expression Analysis (LTEA) Assay for ABC Transporter (ABCC3) using HepaRG (AID 2283462). A digest of the protocol: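 qRT-PCR read-out of ABCC3 transcript, normalized to three housekeeping genes (ACTB, GAPDH, POLR2A), after 48 h chemical exposure of human HepaRG cells. Eight half-log concentrations, highest 100 uM, in 0.5% DMSO; gain or loss fitted relative to DMSO baseline.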

Broad substrate specificity ATP-binding cassette transporter ABCG2 (Homo sapiens), sequence (Q9UNQ0 whole entry, looked up): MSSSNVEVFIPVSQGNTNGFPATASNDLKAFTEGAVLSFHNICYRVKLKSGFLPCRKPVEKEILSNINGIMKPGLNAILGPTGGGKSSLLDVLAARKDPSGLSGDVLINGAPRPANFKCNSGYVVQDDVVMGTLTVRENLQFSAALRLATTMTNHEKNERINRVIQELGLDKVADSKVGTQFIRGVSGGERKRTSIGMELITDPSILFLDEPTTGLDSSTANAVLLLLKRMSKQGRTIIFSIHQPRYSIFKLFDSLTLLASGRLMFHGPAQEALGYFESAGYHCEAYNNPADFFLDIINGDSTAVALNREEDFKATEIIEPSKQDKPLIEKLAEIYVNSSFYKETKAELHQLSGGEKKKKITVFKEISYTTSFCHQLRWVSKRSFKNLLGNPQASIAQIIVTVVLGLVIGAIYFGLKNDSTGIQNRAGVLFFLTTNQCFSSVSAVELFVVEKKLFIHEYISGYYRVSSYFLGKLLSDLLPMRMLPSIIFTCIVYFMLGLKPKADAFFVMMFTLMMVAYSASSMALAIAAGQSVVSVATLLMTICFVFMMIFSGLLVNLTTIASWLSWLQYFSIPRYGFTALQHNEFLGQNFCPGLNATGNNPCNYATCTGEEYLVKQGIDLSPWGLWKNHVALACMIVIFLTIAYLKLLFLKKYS

With `CCCCCCCCCC(=O)O`, the outcome in assay [1], in [2], in [3], in [4], in assay [6] and in assay [7] was inactive. The molecule was called inactive in [8], in assay [9], in assay [10], in assay [11], in assay [12] and in [13]. Further, the call in assay [14], in [15] and in [16] was inactive. In [5], the AC50 – broadly, the midpoint of the concentration-response curve, whichever way the signal moves – was 70.9 µM (active).

Consider `Cc1cc2c(cc1C(F)(F)F)N(C(=O)Nc1ccc(Oc3cccnc3C)nc1)CC2`, for which the outcome in assay [1], in assay [2], in [9], in assay [17], in assay [11] and in assay [13] was inactive. Also, the outcome in assay [16] was inactive. For the same molecule, the concentration at half-maximal activity (AC50) is 46 µM (active) in assay [3]; 46 µM (active) in assay [4]; 3.67 µM (active) in [5]; 72.6 µM (active) in [6]; 80.9 µM (active) in [7]; 78.1 µM (active) in assay [8]. The concentration at half-maximal activity (AC50) in assay [18] was 11.6 µM (active); in assay [10] it was 3.86 µM (active); in [12], 11 µM (active); in assay [15] it was 15.8 µM (active).

For the molecule `O=CCCCC=O`, the molecule was classed as inactive in assay [1], in assay [2], in assay [3], in assay [4], in assay [5] and in [6]. The outcome in [7], in assay [8], in assay [9], in [10], in assay [11] and in assay [12] was inactive. Also, the outcome in assay [13], in [14], in assay [15] and in assay [16] was inactive.

In the case of `CCN(CC)C(=O)c1cc(S(=O)(=O)Cc2ccccc2)c(N2CCC(c3ccccc3)CC2)cc1N(CC)CCN(C)C`, the result in [1], in assay [2], in [6], in assay [7], in [8] and in [10] was inactive. Further, the molecule was called inactive in assay [12] and in [16]. For the same molecule, the half-maximal activity concentration (AC50) in assay [3] is 30.2 µM (active); in assay [4] it was 29.4 µM (active); in assay [5], 7.21 µM (active); in assay [9] it was 35.1 µM (active); in [11], 30.8 µM (active); in [13], 4.57 µM (active). The AC50 in assay [14] is 32.7 µM (active); in assay [15], 31.5 µM (active).
